Screening results deposited in PubChem by several laboratories.
Sampled rows, rich in hits. Any-hit rate of the full collection: about 1.1%.
Granule exo inh = LAMP-1 surface exposure blockers, TALL-104 cells – cell-based, flow cytometry, MLPCN library, primary screen | TALL-104 LAMP-1 surface exposure; cells stimulated with thapsigargin and PMA | inhibition, % at 10 µM | actives 0.66% (n = 360,000);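 active means inhibition above about 55%, limit read from the data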
CaV13 ICDI inh = Primary screen for inhibitors of IQ motif and Ca2+-dependent inactivation inhibitor domain binding in CACNA1D, Förster resonance energy transfer in living cells, … | HEK cells, CFP/YFP FRET ICDI-IQ, plate reader, 10 min; percent FRET-ratio fall versus neutral wells | inhibition, % at 12.3 µM | actives 0.098% (n = 340,000);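 active means mean replicate inhibition of at least 30% and at least 1% of replicates passing that level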
ABCB6 inh MLPCN = ABCB6 transporter inhibitors, primary screen, K562-ABCB6 cells, flow cytometry, MLPCN library; fluorescence ratio to DMSO, % at 10 µM; K562-ABCB6 porphyrin accumulation, 1 h; hits give low values; ATP-binding cassette sub-family B member 6 (Homo sapiens), Q9NP58; AID 602162, 2011; actives 0.19% (n = 360,000);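 active means fluorescence ratio to DMSO below 75%, the collection mean minus 3 SD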;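 further: signal is porphyrin accumulated inside mitochondria; lower ratio means ABCB6 inhibition with less porphyrin fluorescence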
Target sequence (Q9NP58 whole entry, looked up): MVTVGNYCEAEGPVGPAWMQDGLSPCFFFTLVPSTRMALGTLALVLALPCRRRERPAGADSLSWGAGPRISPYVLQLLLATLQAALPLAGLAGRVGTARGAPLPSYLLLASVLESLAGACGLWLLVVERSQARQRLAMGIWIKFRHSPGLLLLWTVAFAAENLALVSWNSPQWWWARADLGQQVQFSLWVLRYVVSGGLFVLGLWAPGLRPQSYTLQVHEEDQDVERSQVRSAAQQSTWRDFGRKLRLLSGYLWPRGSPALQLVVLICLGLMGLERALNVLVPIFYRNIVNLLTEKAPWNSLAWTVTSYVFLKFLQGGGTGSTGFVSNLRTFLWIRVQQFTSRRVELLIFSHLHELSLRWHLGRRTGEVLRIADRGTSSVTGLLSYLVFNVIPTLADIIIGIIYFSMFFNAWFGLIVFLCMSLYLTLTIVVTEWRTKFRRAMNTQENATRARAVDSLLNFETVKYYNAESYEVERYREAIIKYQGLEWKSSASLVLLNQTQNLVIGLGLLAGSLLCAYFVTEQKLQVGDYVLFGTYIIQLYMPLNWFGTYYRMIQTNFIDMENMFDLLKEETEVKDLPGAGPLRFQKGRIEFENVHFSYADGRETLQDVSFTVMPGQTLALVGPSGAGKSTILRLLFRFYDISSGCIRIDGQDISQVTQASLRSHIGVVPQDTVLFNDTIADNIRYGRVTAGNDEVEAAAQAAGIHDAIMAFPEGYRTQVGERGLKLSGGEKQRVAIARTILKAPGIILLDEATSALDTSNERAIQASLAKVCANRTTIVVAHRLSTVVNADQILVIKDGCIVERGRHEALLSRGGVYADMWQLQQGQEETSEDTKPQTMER
VLA-4 inh = inhibition in human VLA-4 binding assay, primary screen, VLA-4 allosteric modulator project, MLPCN library, flow cytometry, VLA-4 expressing cells; actives 0.2% (n = 330,000); ligand binding flow cytometry; Integrin alpha-4 (Homo sapiens), P13612; inhibition, % (about 7 µM as worked out from the volumes in the protocol); in the data active means inhibition above about 50%
ABCB6 inh CP1 = ABCB6 transporter inhibitors, confirmation, K562-ABCB6 cells, flow cytometry, cherry pick 1; shares compounds with ABCB6 inh MLPCN; K562-ABCB6 porphyrin accumulation, 1 h; hits give low values; ratio response (% of DMSO), % at 10 µM; 700 tested, under 10 active; AID 602430, 2012;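 active means repeat-averaged ratio response below 75% of DMSO, the collection mean minus 3 SD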;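 further: median porphyrin fluorescence at 575 nm with 488 nm excitation from mitochondria; lower ratio means less porphyrin signal so ABCB6 inhibition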
Of the large screens only hits and unclear results are named; the others gave an inactive call (follow-up assays come after a bar, where shown).

CC(=O)N1C[C@@H](CO)[C@@H](N(C)C(=O)/C=C/c2ccccc2)C[C@H]1c1ccccc1	none (no result: Granule exo inh, ABCB6 inh MLPCN, VLA-4 inh)
Cc1cc(C(=O)COc2ccc(Br)cc2F)c(C)n1CC1CCCO1 (stereo not given)	ABCB6 inh MLPCN 71 (no result: VLA-4 inh) | ABCB6 inh CP1 inactive
c1ccc(-c2oc3ncnc(NCCCn4ccnc4)c3c2-c2ccccc2)cc1	none (no result: CaV13 ICDI inh)
CC1CCCCC1NC(=O)c1cc2c(s1)CS(=O)(=O)C2 (stereo not given)	ABCB6 inh MLPCN 71.0 (no result: CaV13 ICDI inh) | ABCB6 inh CP1 inactive
CC1(C(=O)NS(=O)(=O)c2cccc(C#N)c2)CCN1C(=O)Cc1ccc(Cl)cc1Cl (stereo not given)	none (no result: VLA-4 inh)
Cc1nc(N2CCN(Cc3ccc4c(c3)OCO4)CC2)nc2c1C(=O)CC(c1ccco1)C2 (stereo not given)	ABCB6 inh MLPCN 73.0 | ABCB6 inh CP1 inactive
CCOc1ccc(OCc2ccc(C(=O)N3N=C(C(F)F)CC3(O)C(F)F)o2)cc1 (stereo not given)	ABCB6 inh MLPCN 66 | ABCB6 inh CP1 inactive
CN1C(=O)[C@@]2(O[C@H]3C=CC=CN3C3=C2C(=O)CCC3)c2cccc(Br)c21	none (no result: Granule exo inh, ABCB6 inh MLPCN, VLA-4 inh)
Cc1cc(C)cc(OCc2ccc(C(=O)N3N=C(C(F)F)CC3(O)C(F)F)o2)c1 (stereo not given)	none | ABCB6 inh CP1 inactive
CCN=C1NC(c2ccc(F)cc2)C(C(=O)OC)=C(C)N1Cc1ccccc1C(F)(F)F (stereo not given)	none (no result: Granule exo inh, ABCB6 inh MLPCN, VLA-4 inh)
Cc1cc(C)cc(N(C(=O)c2csnn2)C(C(=O)NC2CCCC2)c2cccnc2)c1 (stereo not given)	ABCB6 inh MLPCN 74 | ABCB6 inh CP1 inactive
Cc1cc(C)n(CCOc2ccc(Br)cc2)n1	none
O=C(Cc1cn(Cc2ccccc2)c2ccccc12)Nc1ccc(Nc2cccnc2)cc1	none (no result: Granule exo inh, ABCB6 inh MLPCN, VLA-4 inh)
O=Cc1cn[nH]c1-c1ccccc1	none
CCCS(=O)(=O)c1ncc(Cl)c(C(=O)Nc2ccc(S(=O)(=O)Nc3ncccn3)cc2)n1	none | ABCB6 inh CP1 inactive
NC(=S)Cc1nc2n(n1)Cc1ccccc1-2	ABCB6 inh MLPCN 70 | ABCB6 inh CP1 inactive
CCOC(=O)C(C)N1N=C(/C=C/c2ccc(OC)cc2)CCC1=O (stereo not given)	none
O=C(Nc1cccc(C(F)(F)F)c1)C1Cc2c(-c3ccccc3Oc3ccccc3)ccnc2O1 (stereo not given)	none (no result: VLA-4 inh) | ABCB6 inh CP1 inactive
COc1ccc(OC)c(Nc2ncnc3c2cnn3-c2ccccc2)c1	ABCB6 inh MLPCN 71.0 | ABCB6 inh CP1 inactive
CCN(C[C@H]1N[C@@](C)(C(=O)OC)[C@H]2C(=O)N(Cc3ccccc3)C(=O)[C@@H]12)C(=O)C1CCCCC1	none
CCC(=O)Nc1ccc2c(c1)nc1n2CCSC1	ABCB6 inh MLPCN 70.0 | ABCB6 inh CP1 inactive
Cc1cc(NC(=O)CSc2nnnn2-c2ccc(C)c(Cl)c2)no1	ABCB6 inh MLPCN 72 | ABCB6 inh CP1 inactive
CCOC(=O)C1CCN(Cc2ccc(F)c(Br)c2)CC1	ABCB6 inh MLPCN 69.0 | ABCB6 inh CP1 inactive
CC1(C(=O)NS(=O)(=O)c2cccc(F)c2)CCN1C(=O)Cc1ccccc1Cl (stereo not given)	none (no result: VLA-4 inh) | ABCB6 inh CP1 inactive
O=C(NC1CCCCC1)N1CCC(c2nc(-c3ccc(S(=O)(=O)N4CCCC4)cc3)no2)CC1	ABCB6 inh MLPCN 70 | ABCB6 inh CP1 inactive
N=c1oc2cc(O)ccc2cc1C(=O)Nc1ccc(F)cc1	none
CN1c2ccccc2-c2nc3ccccc3n2C1c1cccs1 (stereo not given)	none
CC(=O)Nc1ccc(-c2ccnc3c2CC(C(=O)Nc2cccc(OC(F)(F)F)c2)O3)cc1 (stereo not given)	ABCB6 inh MLPCN 74 (no result: VLA-4 inh) | ABCB6 inh CP1 inactive
COc1ccc(N(CC(=O)Nc2c(C)n(C)n(-c3ccccc3)c2=O)S(=O)(=O)c2ccc(C)cc2)cc1	ABCB6 inh MLPCN 72 | ABCB6 inh CP1 inactive
CCOC(=O)c1ccc(S(=O)(=O)NNC(=O)COc2ccccc2C)cc1	none
O=C1C2C3CCCC3=C3CCCC3C2C(=O)N1c1cccc(Cl)c1 (stereo not given)	none
CCCC(C)(C)C(=O)N1CCC1(C)C(=O)Nc1cccc(OC)c1 (stereo not given)	none (no result: VLA-4 inh)
Cc1ccc(NS(=O)(=O)c2ccc(C(=O)OCC(=O)NCC3CCCO3)cc2)cc1 (stereo not given)	none
Cc1cc(NC(=O)c2cc(C)on2)n(-c2ccccc2)n1	ABCB6 inh MLPCN 72.0 (no result: VLA-4 inh) | ABCB6 inh CP1 inactive
COCCOC(=O)c1[nH]c2c(c1C)C(=O)CC(c1cc(OC)c(OC)c(OC)c1)C2 (stereo not given)	ABCB6 inh MLPCN 71 | ABCB6 inh CP1 inactive
O=C1CC(c2ccccc2)CC(O)=C1C=NCc1ccccc1Cl (stereo not given)	ABCB6 inh MLPCN 15 (no result: CaV13 ICDI inh) | ABCB6 inh CP1 inactive
Cc1cccc(-n2ncc3c(NCCCO)ncnc32)c1	none
CSc1nnc(NC(=O)c2nc(S(=O)(=O)Cc3ccccc3)ncc2Cl)s1	none
OCCNc1c2ccccc2nc2c(F)c(F)c(F)c(F)c12	ABCB6 inh MLPCN 71.0 | ABCB6 inh CP1 inactive
O=C(Cn1cc(C(=O)c2cccs2)c2ccccc21)NC1CCCCC1	ABCB6 inh MLPCN 60.0 | ABCB6 inh CP1 inactive
COc1ccc(N2CCN(c3ncccc3C#N)CC2)cc1	ABCB6 inh MLPCN 74 | ABCB6 inh CP1 inactive
O=C(NCc1ccccc1)C(=O)Nc1nc(C23CC4CC(CC(C4)C2)C3)cs1	none
COc1ccc(C2CC(=O)CCN2S(=O)(=O)c2ccc(C)cc2)cc1 (stereo not given)	none (no result: VLA-4 inh)
CCOc1ccc(NC(=O)CN(C)C(=O)c2ccc(COc3ccccc3)cc2)cc1OCC	none
Cc1cc(NC(=O)Cc2cn(Cc3ccccc3)c3ccccc23)ccc1Oc1cccnc1	none (no result: Granule exo inh, ABCB6 inh MLPCN, VLA-4 inh)
COc1ccc(CN2C(=O)CCC2(C)c2nnnn2Cc2ccccc2)cc1 (stereo not given)	none (no result: VLA-4 inh)
Cc1ccccc1C(=O)N1CCC(C(=O)Nc2ccccc2N2CCCC2)CC1	none
CCCCCCC(NC(=O)c1ccc(C)cc1)C(=O)O (stereo not given)	none (no result: VLA-4 inh)
CCc1nnc(NC(=O)c2ccc(-c3ccc(Cl)cc3)o2)s1	none (no result: CaV13 ICDI inh)
